Test results: PubChem BioAssay (NCATS)
Several values for one entry are separate records, joined by “and”; a condition that tells them apart may be missing. Identical values can stand only once. Records with an inconclusive call do not appear. Activity calls are given as the source filed them. Unless noted, calls follow the shape of the dose curve; as a rule, active = well fitted curve in the direction sought with a large enough effect; inconclusive = small, poorly fitted or top-dose-only effect, or another doubt; inactive = no such curve, though single readings can be large; an effect the other way counts as inactive or inconclusive.

Key:
[1] = target: T1, Hexokinase-4 (Homo sapiens) + Glucokinase regulatory protein (Homo sapiens) (UniProt P35557+Q14397); assay: qHTS assay for inhibitors of recombinant human GCK-GKRP interaction: ADP-Glo assay (AID 743206);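 also: plate controls were DMSO plus enzyme for no effect and no enzyme for full effect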
Procedure, shortened: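 Pin-transferred compounds meet a 15 nM GST-GCK/15 nM FLAG-GKRP/2 uM S6P mix (dispense concentrations). ATP is then added to 0.4 mM final with 5 mM glucose, and the reaction runs 60 min at room temperature. ADP is quantified luminescently.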

[2] = target: T1, Hexokinase-4 (Homo sapiens) + Glucokinase regulatory protein (Homo sapiens); assay: qHTS assay for inhibitors of recombinant human GCK-GKRP interaction: HTRF assay (AID 743207);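 also: 0% = DMSO with GCK present and -100% = DMSO wells lacking GCK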
Procedure, shortened: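 HTRF read-out (ex 320 nm; 615/665 nm emission) after 60 min RT equilibration of 5 nM GST-GCK, 5 nM FLAG-GKRP, 2 uM S6P, compound and anti-FLAG/anti-GST detection antibodies; signal normalized between DMSO wells with and without GCK.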

[3] = qHTS Assay for Identifying Gametocytocidal Compounds (AID 743244);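 also: % is scaled to controls: 0 for no effect and ±100 for the full control effect; actives lower the fluorescent signal which means gametocytes are killed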; conditions: P. falciparum 3D7 stage III-V gametocytes, alamarBlue, 72 h; max response: stronger effect = lower value
Procedure, shortened: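 Fluorescence at Ex 525/Em 598 nm, recorded 24 h after alamarBlue addition, reports residual metabolic activity of 3D7 gametocytes (stages III–V) following 72 h compound exposure at 37 °C, 5% CO2.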

[4] = qHTS assay for cell viability of HEK293 cells (AID 743288); conditions: ATP luminescence (CellTiter-Glo), 18 h; max response: stronger effect = lower value; also: % is scaled to controls: 0 for no effect and ±100 for the full control effect; nearly all actives have a fitted effect of over 50% in size
Procedure, shortened: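 ATP luminescence (CellTiter-Glo) reports metabolically competent cell number after parental HEK293 cells, 2,000/well, were treated with DMSO-dissolved compounds for 18 h at 37 C; reagent incubation 30 min, room temperature.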

[5] = qHTS assay for cell viability of the p53RE-bla HCT-116 cell line (AID 743292); also: % is scaled to controls: 0 for no effect and ±100 for the full control effect; nearly all actives have a fitted effect of over 55% in size
Procedure, shortened: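 Compound-exposed HCT-116 (p53RE-bla) cells, 4,000 per well, were kept 16 h at 37 C following a 5 h preincubation. Cell number was estimated from total ATP by CellTiter-Glo luminescence read after 30 min at room temperature.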

[6] = qHTS profiling of the MIPE4 collection as inhibitors of Plasmodium falciparum (3D7) proliferation (AID 743344; call rule not given here;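 also: scaled between DMSO vehicle wells and 0.29 µM artemisinin as full inhibition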); conditions: P. falciparum 3D7 in erythrocytes, SYBR Green DNA fluorescence, 72 h; at 28.5 µM (top of the series) unless noted
Procedure, shortened: (§1)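 Parasite DNA was quantified by SYBR Green I fluorescence (ex 485, em 535 nm) after overnight lysis in saponin/Triton buffer at room temperature. Cultures at 0.3% parasitemia and 2.5% hematocrit were first exposed to compound for 72 h at 37 C; signals were normalised to artemisinin (0.29 uM) and vehicle wells.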

[7] = qHTS profiling of the MIPE4 collection as inhibitors of Plasmodium falciparum (DD2) proliferation (AID 743345; call rule not given here); conditions: P. falciparum Dd2 in erythrocytes, SYBR Green DNA, 72 h; at 28.5 µM (top of the series) unless noted
Procedure, shortened: as §1

[8] = qHTS profiling of the MIPE4 collection as inhibitors of Plasmodium falciparum (DD2) proliferation (Rep 2) (AID 743346; call rule not given here); conditions: P. falciparum Dd2 in erythrocytes, SYBR Green DNA, 72 h; at 28.5 µM (top of the series) unless noted
Procedure, shortened: as §1

[9] = qHTS profiling of the MIPE4 collection as inhibitors of Plasmodium falciparum (HB3) proliferation (AID 743347; call rule not given here;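 also: plate controls were DMSO vehicle wells for no effect and artemisinin wells for full effect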); conditions: P. falciparum HB3 in erythrocytes, SYBR Green DNA, 72 h; at 28.5 µM (top of the series) unless noted
Procedure, shortened: as §1

[10] = High-throughput drug toxicity screening in the BPDCN cell line Gen2.2 (AID 1224824; call rule not given here;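 also: cells exposed to compounds for 48 h before reading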); conditions: Gen2.2 BPDCN cells; at 45.8 µM (top of the series) unless noted
Procedure, shortened: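 CellTiter-Glo luminescence after 48 h compound exposure of Gen2.2 cells; percent activity set with DMSO as 100% and bortezomib (9.2 uM final) as 0%. Cells seeded at 500 per well, RPMI + 10% FBS, 37 °C.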

[11] = High-throughput drug toxicity screening in the BPDCN cell line Cal-1 (AID 1224825; call rule not given here); conditions: Cal-1 BPDCN cell viability, qHTS; at 45.8 µM (top of the series) unless noted
Procedure, shortened: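 CellTiter-Glo luminescence after 48 h compound exposure; percent activity scaled with DMSO as 100% and bortezomib (9.2 uM final) as 0%. Cal-1 cells seeded at 500/well in RPMI, 10% FBS, no phenol red.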

[12] = qHTS assay for measurement of the activity of small molecule inhibitors on Zika virus induced Caspase-3 activity in human iPSC derived neural progenitor cells (hNPCs) (AID 1224857); also: % of control where 0% means no effect; nearly all actives have a fitted effect of over 65% in size
Procedure, shortened: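 Zika virus (2 FFU/cell) infection of human iPSC-derived NPCs, 6 h, following 1 h compound preincubation. Read-out: Caspase-Glo 3/7 luminescence.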

[13] = qHTS assay for measurement of the activity of small molecule inhibitors on Zika virus induced Caspase-3 activity in human astrocytoma cells (AID 1224859);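 also: plate controls were ZIKV-infected untreated cells for no effect and uninfected cells for full effect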
Procedure, shortened: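 Caspase activation in ZIKV-infected SNB-19 cells (2 FFU/cell, 6 h) measured by Caspase-Glo 3/7 luminescence after 30 min RT; compound pre-incubated 1 h; normalised to uninfected and infected controls.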

[14] = qHTS Screen of the MIPE 4.0 Collection Against Ewings Sarcoma (RDES) (AID 1259252); also: nearly all actives have a fitted effect of over 35% in size; also: potency is read from the fitted curve at half-maximal effect
Procedure, shortened: (§2)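 Dose series incubated 48 h with cells in RPMI plus 5% FBS, glutamine and penicillin/streptomycin; cell viability then quantified via CellTiter-Glo.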

[15] = qHTS Screen of the MIPE 4.0 Collection Against Ewings Sarcoma (TC71) (AID 1259253); also: nearly all actives have a fitted effect of over 40% in size; also: potency is read from the fitted curve at half-maximal effect
Procedure, shortened: as §2

[16] = qHTS Screen of the MIPE 4.0 Collection Against Ewings Sarcoma (EW8) (AID 1259255);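 also: 100% = DMSO-treated cells and 0% = medium-only wells without cells; nearly all actives have a fitted effect of over 35% in size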
Procedure, shortened: as §2

[17] = qHTS Screen of the MIPE 4.0 Collection Against Ewings Sarcoma (TC32) (AID 1259256);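 also: 100% = DMSO-treated cells and 0% = medium-only wells without cells; nearly all actives have a fitted effect of over 45% in size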
Procedure, shortened: as §2

T1 sequence (P35557 whole entry, looked up): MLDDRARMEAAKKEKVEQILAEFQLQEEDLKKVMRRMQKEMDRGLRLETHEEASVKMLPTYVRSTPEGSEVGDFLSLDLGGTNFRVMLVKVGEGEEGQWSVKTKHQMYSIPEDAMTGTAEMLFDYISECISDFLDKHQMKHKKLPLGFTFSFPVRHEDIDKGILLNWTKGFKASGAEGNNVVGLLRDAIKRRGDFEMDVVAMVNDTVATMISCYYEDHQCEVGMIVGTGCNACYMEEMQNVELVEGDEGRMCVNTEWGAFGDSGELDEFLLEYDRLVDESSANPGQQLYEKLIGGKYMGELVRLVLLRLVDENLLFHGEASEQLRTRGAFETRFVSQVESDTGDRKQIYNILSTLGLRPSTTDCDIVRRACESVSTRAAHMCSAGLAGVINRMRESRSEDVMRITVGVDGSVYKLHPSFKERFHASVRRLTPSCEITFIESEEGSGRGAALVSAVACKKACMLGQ
T1 sequence (Q14397 whole entry, looked up): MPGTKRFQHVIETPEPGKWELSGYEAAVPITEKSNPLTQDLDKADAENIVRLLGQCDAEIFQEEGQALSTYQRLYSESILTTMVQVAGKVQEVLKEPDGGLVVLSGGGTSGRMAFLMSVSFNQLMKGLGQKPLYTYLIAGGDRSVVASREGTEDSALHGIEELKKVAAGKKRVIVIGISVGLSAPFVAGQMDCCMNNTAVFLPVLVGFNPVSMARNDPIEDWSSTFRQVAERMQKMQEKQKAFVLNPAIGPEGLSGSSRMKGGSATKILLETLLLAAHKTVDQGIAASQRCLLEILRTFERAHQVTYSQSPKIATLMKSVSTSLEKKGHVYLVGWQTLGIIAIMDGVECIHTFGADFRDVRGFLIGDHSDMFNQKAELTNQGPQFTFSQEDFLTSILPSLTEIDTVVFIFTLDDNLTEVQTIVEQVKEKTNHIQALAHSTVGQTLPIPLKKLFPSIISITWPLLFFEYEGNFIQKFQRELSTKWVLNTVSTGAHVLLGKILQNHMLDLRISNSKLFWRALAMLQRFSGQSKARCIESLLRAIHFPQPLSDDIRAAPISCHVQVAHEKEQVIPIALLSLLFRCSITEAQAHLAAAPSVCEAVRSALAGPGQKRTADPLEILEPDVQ

With `CC(C)Cc1ccc(C(C)C(=O)O)cc1` (stereo unspecified) the Potency [1] was “inactive”, the Potency [2] was “inactive” and the max response [3] was 19.9% (inactive) and 9.6% (inactive). For the same molecule, the max response [4] was -10% (inactive), the Potency [5] was “inactive” and the parasite growth, % of DMSO control [6] was 112% [at 9.64 µM]. It also gave a parasite growth remaining, % of DMSO control (lower = more inhibition) [7] of 99.8% [at 9.64 µM], a parasite growth, % of control (lower = inhibition) [8] of 162% [at 9.64 µM] and a growth, % of control [9] of 94.2% [at 9.64 µM]. The cell viability, % of control (lower = more cytotoxic) [10] was 116% [at 23.2 µM], the viability (% of control) [11] was 113% [at 23.2 µM] and the Potency [12] was “inactive”. The Potency [13] was “inactive”, the Potency [14] was “inactive” and the Potency [15] was “inactive”. The Potency [16] was “inactive” and the Potency [17] was “inactive”.
With `N[C@@H](Cc1c[nH]c2ccc(O)cc12)C(=O)O` the Potency [1] was “inactive”, the Potency [2] was “inactive” and the max response [3] was -0.101% (inactive) and -5.53% (inactive). The max response [4] was 3.87% (inactive), the Potency [5] was “inactive” and the parasite growth, % of DMSO control [6] was 101%. It also gave a parasite growth remaining, % of DMSO control (lower = more inhibition) [7] of 101%, a parasite growth, % of control (lower = inhibition) [8] of 132% and a growth, % of control [9] of 99.6%. The cell viability, % of control (lower = more cytotoxic) [10] was 126%, the viability (% of control) [11] was 35.8% and the Potency [12] was “inactive”. For the same molecule, the Potency [13] was “inactive”, the Potency [14] was “inactive” and the Potency [15] was “inactive”. For the same molecule, the Potency [16] was “inactive”.
For `COc1cc2nc(N(C)CCCNC(=O)C3CCCO3)nc(N)c2cc1OC` (stereo unspecified), the Potency [1] was “inactive”, the Potency [2] was “inactive” and the max response [3] was 19.8% (inactive) and 12.7% (inactive). The parasite growth, % of DMSO control [6] was 64%, the parasite growth remaining, % of DMSO control (lower = more inhibition) [7] was 88.3% and the parasite growth, % of control (lower = inhibition) [8] was 63%. It also gave a growth, % of control [9] of 67.3%, a cell viability, % of control (lower = more cytotoxic) [10] of 230% and a viability (% of control) [11] of 115%. For the same molecule, the Potency [12] was “inactive”, the Potency [13] was “inactive” and the Potency [14] was “inactive”. For the same molecule, the Potency [15] was “inactive”, the Potency [16] was “inactive” and the Potency [17] was “inactive”.
With `COc1cc2nc(N3CCN(C(=O)C4COc5ccccc5O4)CC3)nc(N)c2cc1OC` (stereo unspecified) the Potency [1] was “inactive”, the Potency [2] was “inactive” and the max response [3] was 2.28% (inactive). The parasite growth, % of DMSO control [6] was 5.44%, the parasite growth, % of control (lower = inhibition) [8] was 11.1% and the growth, % of control [9] was 2.34%. For the same molecule, the cell viability, % of control (lower = more cytotoxic) [10] was 14.1%, the viability (% of control) [11] was 8.05% and the Potency [12] was “inactive”. For the same molecule, the Potency [13] was “inactive”, the Potency [14] was “inactive” and the Potency [15] was 16.6 µM (active).
With `Nc1nc2c(ncn2COC(CO)CO)c(=O)[nH]1` the Potency [1] was “inactive”, the Potency [2] was “inactive” and the max response [3] was -13.4% (inactive) and 3.21% (inactive). It also gave a parasite growth, % of DMSO control [6] of 91.1%, a parasite growth remaining, % of DMSO control (lower = more inhibition) [7] of 92.5% and a parasite growth, % of control (lower = inhibition) [8] of 84.9%. It also gave a growth, % of control [9] of 49%, a cell viability, % of control (lower = more cytotoxic) [10] of 5.03% and a viability (% of control) [11] of 3.13%. The Potency [12] was “inactive”, the Potency [13] was “inactive” and the Potency [14] was 26.4 µM (active). The Potency [15] was 23.5 µM (active) and the Potency [17] was “inactive”.
In the case of `C[C@](N)(Cc1ccc(O)c(O)c1)C(=O)O`, the Potency [1] is reported as “inactive”, the Potency [2] is reported as “inactive” and the max response [3] is reported as 9.51% (inactive). The max response [4] was -5.13% (inactive), the Potency [5] was “inactive” and the parasite growth, % of DMSO control [6] was 73.9%. The parasite growth remaining, % of DMSO control (lower = more inhibition) [7] was 80%, the parasite growth, % of control (lower = inhibition) [8] was 77.2% and the growth, % of control [9] was 86%. For the same molecule, the cell viability, % of control (lower = more cytotoxic) [10] was 46.6%, the viability (% of control) [11] was 66% and the Potency [12] was “inactive”. The Potency [13] was “inactive”, the Potency [14] was “inactive” and the Potency [15] was “inactive”. For the same molecule, the Potency [16] was “inactive” and the Potency [17] was “inactive”.
